# From the supplement of paper PMC13380429
# System: Vero E6 infected with SARS-CoV-2
# Experiment: morphology score (similarity to uninfected cells); higher = more like uninfected cells
# Conditions: 24 h
row,Structure (SMILES),morphology score
1,O=C1N[C@@H]2[C@@H](O)[C@@H](O)[C@H](O)[C@@H](CO)N2C1=O [kifunensine] (10 µM),0.19
2,CCCCCOc1ccc(-c2cc(-c3ccc(C(=O)N[C@H]4C[C@@H](O)[C@@H](O)NC(=O)[C@@H]5[C@@H](O)[C@@H](C)CN5C(=O)[C@H]([C@H](O)CC(N)=O)NC(=O)[C@H]([C@H](O)[C@@H](O)c5ccc(O)c(OS(=O)(=O)O)c5)NC(=O)[C@@H]5C[C@@H](O)CN5C(=O)[C@H]([C@@H](C)O)NC4=O)cc3)no2)cc1 [micafungin] (10 µM),0.0545
3,CCCCNc1nc(N)c2[nH]c(=O)n(Cc3ccc(OCCN(C)C)nc3)c2n1 (10 µM),0.0113
4,C[C@H](N)Cn1ccc2cc(F)c(Cl)cc21 (10 µM),0.45
5,Cc1cc(F)c(Nc2ncnc3cc(OCc4ccccc4)ccc23)cc1O (10 µM),0.0561
6,CN(C)C(=O)COC(=O)Cc1ccc(OC(=O)c2ccc(NC(=N)N)cc2)cc1 [camostat-mesilate] (10 µM),0.0997
7,CC[N+](CC)(CC(=O)Nc1c(C)cccc1C)Cc1ccccc1 [denatonium-benzoate] (10 µM),0.144
8,CCCCCCCCCC(=O)O[C@H]1CC[C@H]2[C@@H]3CCC4=CC(=O)CC[C@@H]4[C@H]3CC[C@]12C [Nandrolone decanoate] (10 µM),-0.019
9,CC1(C)O[C@@H]2C[C@H]3[C@@H]4C[C@H](F)C5=CC(=O)C=C[C@]5(C)[C@H]4[C@@H](O)C[C@]3(C)[C@]2(C(=O)CO)O1 [flunisolide] (10 µM),0.103
10,CC(=O)Nc1cccc(O)c1 [metacetamol] (10 µM),0.0448
11,CC1CCc2cc(F)cc3c(=O)c(C(=O)O)cn1c23 (stereo not given) [flumequine] (10 µM),-0.154
12,Nc1ncc(Cc2ccc(Br)cc2)s1 (10 µM),0.13
13,N=C(N)NCCN1CCCCCCC1 [guanethidine] (10 µM),-0.0499
14,O=C(NO)c1cnc(N2CCN(S(=O)(=O)c3ccc4ccccc4c3)CC2)nc1 (10 µM),-0.145
15,Nc1cc(Cl)c(N=C2NCCN2)c(Cl)c1 [apraclonidine] (10 µM),-0.0224
16,Cc1cn(-c2cc(NC(=O)c3ccc(C)c(Nc4nccc(-c5cccnc5)n4)c3)cc(C(F)(F)F)c2)cn1 [nilotinib] (10 µM),0.334
17,CC(=O)Nc1cccc(Nc2ncnc(N3CCC(OCc4ccc(OC(F)(F)F)cc4)CC3)n2)c1C (10 µM),0.184
18,Cc1ccc(NC(=O)C(C)C)cc1C1CCN(Cc2ccc(Oc3ccc(F)c(F)c3)cc2)CC1 (0.833333 µM),0.375
19,O=C(O)CCc1c[nH]c2ccccc12 (10 µM),0.0821
20,CO[C@H]1/C=C/O[C@@]2(C)Oc3c(C)c(O)c4c(O)c(c(/C=N/N=C/N5CCCCC5)c(O)c4c3C2=O)NC(=O)/C(C)=C\C=C\[C@H](C)[C@H](O)[C@@H](C)[C@@H](O)[C@@H](C)[C@H](OC(C)=O)[C@@H]1C (10 µM),0.053
21,COC(=O)Nc1ccc(-c2nc(N3CCOCC3)c3cnn(C4CCN(C(=O)OC)CC4)c3n2)cc1 (0.833333 µM),0.00734
22,COc1ccc(C(=O)C2CCN(CC(=O)N(Cc3nc4c(c(=O)[nH]3)COCC4)CC3CC3)CC2)cc1 (10 µM),0.165
23,CCCCCCCCCCCCCCCC[n+]1ccn(Cc2ccccc2)c1C (0.833333 µM),0.0516
24,CN[C@@H]1[C@H](O)[C@H](NC)[C@H]2O[C@@]3(O)C(=O)C[C@@H](C)O[C@H]3O[C@@H]2[C@H]1O [spectinomycin] (0.833333 µM),0.0353
25,COc1cc2nccc(Oc3ccc(NC(=O)C4(C(=O)Nc5ccc(F)cc5)CC4)cc3)c2cc1OC [cabozantinib] (0.833333 µM),0.329
26,C[C@@H](N[C@H]1CCCC[C@@H]1NC(=O)c1ccc(Cl)cc1)c1cccc2ccccc12 [Calhex-231] (10 µM),0.134
27,CC(=O)[C@H]1CC[C@H]2[C@@H]3CC[C@H]4C[C@H](O)CC[C@]4(C)[C@H]3CC[C@]12C [allopregnanolone] (10 µM),0.0997
28,CCCCCCCCNC(C)C(O)c1ccc(SC(C)C)cc1 (stereo not given) [suloctidil] (10 µM),0.834
29,CN(C)CCOc1ccc(/C(=C(/CCCl)c2ccccc2)c2ccccc2)cc1 [toremifene] (0.833333 µM),-0.0544
30,CCc1cccc(CC)c1NC(=O)CN(CC(=O)O)CC(=O)O [etifenin] (10 µM),0.115
